# Screening data: PubChem, several laboratories
# Sampled rows, rich in hits. Any-hit rate of the full collection: about 27%.
# sEH inhibitor: blocks human soluble epoxide hydrolase activity | P34913 | 91,000 compounds, 0.34% hits | inhibition, % at 2 µM | recombinant human sEH enzymatic activity assay | AID 707; in the data active means inhibition above about 80%
# Target sequence (P34913 whole entry, looked up): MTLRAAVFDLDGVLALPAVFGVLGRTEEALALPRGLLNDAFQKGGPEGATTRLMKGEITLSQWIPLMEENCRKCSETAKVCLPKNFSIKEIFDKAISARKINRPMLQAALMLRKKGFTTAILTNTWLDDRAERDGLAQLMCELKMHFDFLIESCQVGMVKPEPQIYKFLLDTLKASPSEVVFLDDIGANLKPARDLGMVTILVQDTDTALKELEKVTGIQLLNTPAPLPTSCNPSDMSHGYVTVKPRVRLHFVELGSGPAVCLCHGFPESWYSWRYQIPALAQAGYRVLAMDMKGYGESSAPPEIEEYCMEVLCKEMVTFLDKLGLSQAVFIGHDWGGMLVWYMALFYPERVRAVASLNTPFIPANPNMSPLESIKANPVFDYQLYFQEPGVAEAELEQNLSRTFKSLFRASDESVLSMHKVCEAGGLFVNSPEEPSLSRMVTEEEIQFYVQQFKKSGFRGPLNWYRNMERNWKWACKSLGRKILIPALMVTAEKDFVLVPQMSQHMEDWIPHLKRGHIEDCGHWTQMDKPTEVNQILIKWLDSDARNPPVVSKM
# CYP2C19 act: cytochrome P450 2C19 (human) activation; P33261; activation factor at 5 µM; 96,000 tested, under 10 active; recombinant CYP2C19, luciferin-H EGE luminescence; active compounds read high; 0 = fully inhibited enzyme, 1 = untreated enzyme;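 active means activation factor of at least 2 at 5 µM in the primary screen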;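 further: 0 = wells with 2.5 mM tranylcypromine and 1 = vehicle-only wells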
# sEH activator: soluble epoxide hydrolase (human) activation; P34913; purified human sEH enzymatic activity, activator screen; activation, % at 2 µM; 91,000 compounds, 0.04% hits; in the data active means activation above about 37%
# CYP2C9 act: CYP2C9 (human) activation; recombinant CYP2C9, luciferin-H conversion, luminescence; active compounds read high; factor 1 = untreated enzyme, 0 = blocked; P11712; activation factor at 5 µM; 96,000 compounds, 1.4% hits;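 active means activation factor of 2 or more for CYP2C9 at a 5 µM dose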;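 further: 0 = sulfaphenazole-blocked wells and 1 = vehicle-only wells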
# CYP2C9 inhib: inhibitors of human CYP2C9. inhibition, % at 5 µM. CYP2C9 Supersomes, luciferin-H conversion, luminescence. 96,000 compounds, 20% hits;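 active means blocking of liver enzyme CYP2C9 beyond about 50% at 5 µM, limit read from the data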
# CYP2C19 inh: blocks human cytochrome P450 2C19; P33261; AID 778; CYP2C19 Supersomes, luciferin-H EGE luminescence, 30 min; inhibition, % at 5 µM; 96,000 compounds, 21% hits;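 active means CYP2C19 inhibition above a set limit at 5 µM in the primary screen, cut at about 50% in these data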;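 further: plate controls were negative control wells for no effect and 2.5 mM tranylcypromine positive control for full effect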
# Starred values were filed as active, the others as inactive; / = not tested or not shown.
SMILES,sEH inhibitor,CYP2C19 act,sEH activator,CYP2C9 act,CYP2C9 inhib,CYP2C19 inh
Cc1ccc(S(=O)(=O)NC(CC(=O)NCC2CCCO2)c2ccco2)cc1 (configuration not stated),-5,1,3,1.1,-8,0
COc1ccc(C2CC(C(F)(F)F)n3nc(C(N)=O)c(Cl)c3N2)cc1OC (configuration not stated),-3,0.9,2,0.4,58*,15
O=C(/C=C/c1ccc(Cl)cc1)N1CCN(c2ccc(Cl)cc2[N+](=O)[O-])CC1,4,0.5,-6,0.6,44,54*
CCc1noc(C)c1C(=O)NCCc1ccc(OC)c(OC)c1,/,0.9,/,0.9,7,12
N#Cc1c(N)nc2c(c1-c1cccnc1)CCCCC2,/,1.1,/,1.4,-43,-6
Cc1ccc(C(=O)c2ccc([N+](=O)[O-])cc2)c(C)c1,8,0.2,-6,0.4,60*,82*
CC(C)=CC(=O)Nc1ccccc1Br,5,0.9,-2,1,2,12
OC(COCc1ccccc1)CN1CCN(c2ccccc2)CC1 (configuration not stated),-2,1,2,1.1,-14,4
CC1CCN(S(=O)(=O)c2ccc(NC(=O)CN3CCCC(C)C3)cc2)CC1 (configuration not stated),24,0.9,-23,0.7,27,14
CCc1nnc(NC(=O)c2ccncc2)s1,/,0.9,/,0.7,27,11
O=C(Nc1cnn(Cc2ccc(Cl)cc2)c1)c1ccc([N+](=O)[O-])cc1,24,1,-23,1,-3,0
COc1cccc(CN2C(=O)C3(C(C#N)=C(N)OC4=C3C(=O)CCC4)c3ccccc32)c1 (configuration not stated),5,0.8,-4,0.3,66*,23
C#CCSc1nnc(-c2ccccc2)c(=O)[nH]1,3,0.9,-4,0.4,56*,6
CCn1cc(C(=O)NCc2ccc(Cl)cc2)c(=O)c2cc(S(=O)(=O)N3CCOCC3)ccc21,/,1.2,/,0.6,42,-17
Cc1c(C#N)c2ccccc2n1CCOc1ccccc1F,4,0.6,-4,0.5,51*,40
C=CCNC(=O)c1cc(=O)c2ccccc2o1,/,0.9,/,0.8,16,9
CCc1nc(SCC(=O)NCC2CCCO2)c2oc3ccccc3c2n1 (configuration not stated),4,0.2,-4,0.6,43,77*
C=C(C)Cn1c(SCCN2CCOCC2)nc2c1c(=O)[nH]c(=O)n2C,16,/,-13,/,/,/
O=C(CSc1nnc(-c2cccc(S(=O)(=O)N3CCCCC3)c2)o1)c1ccc[nH]1,14,0.8,-15,0.7,34,18
CC(=O)c1ccc(NC(=O)C2CC(=O)N(Cc3ccccc3)C2)cc1 (configuration not stated),2,0.7,-1,0.6,36,34
COc1ccc(N(C(C)=O)S(=O)(=O)c2cc(OC)ccc2OC)cc1,-7,0.7,10,0.5,50*,28
COc1ccc(OC)c(C(=O)C2COC(=O)C2)c1 (configuration not stated),11,1,-7,1.3,-33,2
Cc1nc(SCC(=O)NCCc2ccccc2)nc(C)c1C,-7,0.2,8,1.1,-7,80*
O=C(C1CCCCC1)N1CCN(S(=O)(=O)c2ccc(Br)cc2)CC1,9,0.9,-11,0.9,8,8
COc1ccc(CCNC(=O)CSc2nnnn2-c2ccccc2)cc1,/,0.2,/,0.2,78*,76*
SMILES,sEH inhibitor,CYP2C19 act,sEH activator,CYP2C9 act,CYP2C9 inhib,CYP2C19 inh
O=C(NCc1ccccn1)C1CCC(=O)N1C1CCCCC1 (configuration not stated),-8,1,6,1.1,-12,-3
COc1ccc2c(c1)N(C)C(=O)CC(c1ccccc1)=N2,4,0.1,-2,0,98*,94*
COc1cc(NC(=S)NN2CCN(C)CC2)cc(OC)c1,-8,1,8,0.9,10,3
Cc1cc(C2C(C#N)=C(N)OC3=C2C(=O)CCC3)c(C)s1 (configuration not stated),7,0.5,-5,0.8,22,51*
Cc1ccc(-c2cc(C(F)F)n3ncc(C(=O)Nc4c(C)nn(Cc5c(Cl)cccc5Cl)c4C)c3n2)cc1,2,0.6,1,0.1,91*,40
CC1=CN2CC(O)CN=C2C=C1 (configuration not stated),6,1,-6,1.1,-10,-2
CCc1ccccc1-n1c(SCC(=O)Nc2ccc3c(c2)OCCO3)nc2[nH]ncc2c1=O,63,0.5,-64,0.4,61*,54*
CCN(CCCNC(=O)C1CCCN(S(=O)(=O)c2cnc[nH]2)C1)c1ccccc1 (configuration not stated),76,0.2,-76,0.5,52*,78*
COc1ccc2nc(N=Nc3ccc(N(C)C)cc3)sc2c1,5,0.4,-6,0.8,21,58*
O=C(c1ccco1)N1CCN(c2ncnc3c2[nH]c2ccc(Br)cc23)CC1,0,0,2,0.1,90*,96*
Cc1nnc(SCC(=O)Nc2c(Cl)cccc2Cl)[nH]c1=O,-12,1.1,10,0.4,62*,-6
Cc1ccccc1/C=C1\CCCc2ccccc2C1=O,-12,/,9,/,/,/
CC(C)NS(=O)(=O)c1ccc(CCC(=O)Nc2cc(Cl)ccc2Oc2ccccc2)cc1,12,0.6,-11,0.3,67*,45
CCOc1ccc(NC(=O)c2cccc(OC(=S)N3CCC(C)CC3)c2)cc1,70,0.1,-70,0.3,74*,94*
COCCn1nnnc1C(c1ccccc1)N1CCN(Cc2ccc3c(c2)OCO3)CC1 (configuration not stated),/,0.8,/,1,0,18
Cc1cccc(NC(=O)C2=C(O)c3ccccc3N(C)S2(=O)=O)c1,/,1.1,/,0.6,41,-5
COc1cc(C)c(Cl)cc1S(=O)(=O)NCCN1CCOCC1,-4,0.2,7,1.2,-16,83*
COCCn1cc(C(=O)N2CCN(C)CC2)c2c3ccccc3n(C)c2c1=O,8,1,-9,1,-1,0
CSc1nnc2c3ccccc3c3ccccc3c2n1,1,0.7,5,1,0,28
COc1cc(NC(=O)CCCC(=O)OCC(F)(F)C(F)F)nc(OC)n1,-9,0.2,9,1.3,-32,76*
O=C(Cc1ccccc1)NC(=S)Nc1cccc(C(F)(F)F)c1,0,1,0,0.9,13,2
Cc1nc2sc(C(c3cccs3)N3CCOCC3)c(O)n2n1 (configuration not stated),0,0.9,0,1,-4,8
CN(Cc1ccccc1)Cc1nc2c(c(=O)n(C)c(=O)n2C)n1Cc1ccc(F)cc1,-17,0.7,18,0.3,72*,26
O=C1C2C3C=CC(C3)C2C(=O)N1c1ccncc1 (configuration not stated),-3,0.8,2,0.7,28,15
CN(Cc1ccccc1)S(=O)(=O)c1ccc(C(=O)Nc2nnc(C3CC3)o2)cc1,6,0.8,-5,0.1,85*,22
